This note sets out measurements from PubChem BioAssay (Tox21).

Structures are written as SMILES. Results filed as inconclusive are left out. Entries that show only a call come without a potency. Unmarked numbers belong to inactive results. Active and inactive are the calls of the source. The call rests on the fitted dose curve; in most records, active means well fitted cell-killing curve with a large enough effect in the repeat runs; inconclusive means weak or mixed curves, or effect the other way; inactive means flat fitted curve, though single readings scatter.
Potency means the concentration at half of the fitted maximal effect.

A short description of the experiment: qHTS RealTime-Glo MT Cell Viability Assay in HepG2 cells - 0 hour (AID 1224889). Further: nearly all actives have a fitted effect of over 50% in size. Particulars: RealTime-Glo luminescence; series mostly up to 76.8 µM. The text has this:
U.S. Tox21 Program National Center for Advancing Translational Sciences [NCATS] NIH Chemical Genomics Center [NCGC] U.S. Environmental Protection Agency [EPA] National Institutes of Environmental Health Sciences [NIEHS] National Toxicology Program [NTP] U.S. Food and Drug Administration [FDA] Tox21 Assay Overview: Measure of cell viability is critical in the cell-base assay. Analysis of cell viability is necessary for the characterization of cell responses to cytotoxic drugs and environmental stress. A RealTime-Glo MT Cell Viability Assay to monitor cell viability in real time of continues cell culture during 40 hours of compound treatment was used to screen Tox21 10K library compounds in HepG2 cells. The RealTime-Glo MT Cell Viability Assay is a nonlytic, homogeneous, bioluminescent method to measure cell viability in real time using a simple, plate-based method. The assay involves adding NanoLuc luciferase and a cell-permeant prosubstrate to cells in culture. Viable cells reduce the proprietary prosubstrate to generate a substrate for NanoLuc luciferase. This substrate diffuses from cells into the surrounding culture medium, where it is rapidly used by the NanoLuc Enzyme to produce a luminescent signal. The signal correlates with the number of viable cells, making the assay well suited for cytotoxicity studies.
Tox21 Assay Protocol Summary: The mixture of HepG2 cell suspension and reagents were dispensed at 600cells/6 ul/well in 1536-well tissue culture treated black solid bottom plates using a Multidrop dispenser. After the assay plates were incubated at a 37 C/5% CO2 incubator for 5 hours, 23 nL of compounds dissolved in DMSO, positive and negative controls was transferred to the assay plate by a pintool work station. The plates were incubated at 37 C for 40 hours. The luminescence intensity were measured at 0h, 8h, 16h, 24h, 32h and 40h time points using ViewLux plate reader during compound treatment.
On the technique in general: In qHTS, concentration-response curves come from the screen itself.
On to `CCC(C)=O`, for which the Potency result is “inactive”.

Turning to `CC1CC(=O)NN=C1c1ccc(NCC(C)(C)NCC(O)COc2cc(Cl)ccc2C#N)cc1` (stereo not given), the Potency entry was “inactive”.

Take `CC(=O)[C@H]1CC[C@H]2[C@@H]3C[C@H](C)C4=CC(=O)CC[C@]4(C)[C@H]3[C@@H](O)C[C@]12C`: the Potency is 0.379 µM (active).

Turning to `C=CCCCCCCCCCCCCCCCC`, the activity change, negative = cytotoxicity is -21.4% [at 6.97 µM].

Turning to `O=C(O)Cc1ccc(-c2ccccc2)cc1`, the Potency result was “inactive”.

Turning to `CCCCCCOC(=O)CCCCCCCC(=O)OCCCCCC`, the Potency result was “inactive”.

Regarding `COCCOC`, the Potency entry was “inactive”.

In the case of `CC(C)CCCC(=O)O`, the Potency result is “inactive”.

As to `c1cnc2c(n1)CCCC2`, the Potency entry is “inactive”.

For the compound `CCOC(=O)OCC`, the Potency result was “inactive”.

With `CCCCC(CC)CNCC(CC)CCCC` (stereo not given), the Potency entry is “inactive”.

Consider `CCCCCCCC/C=C\CCCCCCCC(=O)OC`, for which the Potency result is “inactive”.

As to `CCC(C(=O)OCCOCCN(CC)CC)c1ccccc1` (stereo not given), the Potency result was “inactive”.

In the case of `OCC1CC=CCC1` (stereo not given), the Potency result was “inactive”.

As to `Cc1c(C(=O)NN2CCCCC2)nn(-c2ccc(Cl)cc2Cl)c1-c1ccc(Cl)cc1`, the Potency result is “inactive”.

As for `CC1(C)C2=CCCC(C)(C)[C@]23CC[C@H]1C3`, the Potency is 34.7 µM (active).

`CC(C)(O)c1ccccc1CC[C@@H](SCC1(CC(=O)O)CC1)c1cccc(/C=C/c2ccc3ccc(Cl)cc3n2)c1`: the Potency entry is “inactive”.

With `CCCCCCCCCCCC[N+](C)(C)CCCS(=O)(=O)[O-]`, the Potency result is “inactive”.

Turning to `CN1CCCN=C1/C=C/c1cccs1`, the Potency entry was “inactive”.

In the case of `CC(CCc1ccc2c(c1)OCO2)NN` (stereo not given), the Potency entry is “inactive”.

As to `C/C(=N/NC(=O)c1ccncc1)C(=O)O`, the Potency entry was “inactive”.

For the compound `Cc1cc2nc3ccc(=[N+](C)C)cc-3sc2cc1N`, the Potency result is “inactive”.

For `CC(C)(C)C(=O)O`, the Potency result is “inactive”.

With `COC(=O)c1cc(Cl)ccc1NS(=O)(=O)C(F)(F)F`, the Potency result is “inactive”.

As for `NC(=O)N(O)[C@@H]1C=C[C@H](Oc2cccc(Oc3ccc(F)cc3)c2)C1`, the Potency result was “inactive”.

`Nc1ccc(S(=O)(=O)O)c(N)c1`: the Potency result is “inactive”.

With `CSc1ccc(Oc2ccc(S(N)(=O)=O)cc2CN(C)C)cc1C`, the Potency result was “inactive”.

With `CC(=O)OCC(=O)[C@H]1CC[C@H]2[C@@H]3CCC4=CC(=O)CC[C@]4(C)[C@H]3CC[C@]12C`, the Potency is 3.01 µM (active).

Turning to `O=C(OCCOCCO)c1ccccc1Nc1cccc(C(F)(F)F)c1`, the Potency result was “inactive”.

As to `c1ccc(COCc2ccccc2)cc1`, the Potency result was “inactive”.

As for `COc1ccccc1N=Nc1c(S(=O)(=O)O)cc2cc(S(=O)(=O)O)cc(NC(C)=O)c2c1O`, the Potency entry is “inactive”.

For the compound `Cc1ccc(S)cc1`, the Potency result is “inactive”.

`Nc1ccc(Cl)cc1[N+](=O)[O-]`: the Potency result is “inactive”.

Consider `Cc1oncc1C(=O)Nc1ccc(C(F)(F)F)cc1`, for which the Potency entry was “inactive”.

For `CCC(Cc1ccccc1)(C(=O)c1ccc(N2CCOCC2)cc1)N(C)C` (stereo not given), the Potency entry was “inactive”.

In the case of `Brc1cc(-c2ccc(Br)c(Br)c2Br)cc(Br)c1Br`, the Potency result was “inactive”.

As for `CCOC(=O)c1ccccc1OC`, the Potency result was “inactive”.

As for `N#C/C(=C1/SC[C@@H](c2ccc(Cl)cc2Cl)S1)n1ccnc1`, the Potency result was “inactive”.

With `CCCCCCCCCCCCCCCCBr`, the activity change, negative = cytotoxicity is 6.9% [at 15.8 µM].

Take `O=C1OCCN1/N=C/c1ccc([N+](=O)[O-])o1`: the Potency entry is “inactive”.
